Data as given in paper PMC7862700, “An all-to-all approach to the identification of sequence-specific readers for epigenetic DNA modifications on cytosine”.

Tests used:
Test in all cases: DAPPL (digital affinity profiling via proximity ligation, sequencing); 10 mM Tris-HCl pH 7.5, 50 mM NaCl, 1 mM DTT, 4% glycerol, room temperature, 30 min; GST-TFs on glutathione beads, 16-mer random dsDNA library, 0.1% formaldehyde crosslink after washing; high values mean tight binding
Conditions in all cases: protein: recombinant; tags: N-terminal GST; dsDNA, one strand shown
FLI1 = biological target: T1, FLI1 (Homo sapiens, UniProt Q01543 1-452)
T1 sequence: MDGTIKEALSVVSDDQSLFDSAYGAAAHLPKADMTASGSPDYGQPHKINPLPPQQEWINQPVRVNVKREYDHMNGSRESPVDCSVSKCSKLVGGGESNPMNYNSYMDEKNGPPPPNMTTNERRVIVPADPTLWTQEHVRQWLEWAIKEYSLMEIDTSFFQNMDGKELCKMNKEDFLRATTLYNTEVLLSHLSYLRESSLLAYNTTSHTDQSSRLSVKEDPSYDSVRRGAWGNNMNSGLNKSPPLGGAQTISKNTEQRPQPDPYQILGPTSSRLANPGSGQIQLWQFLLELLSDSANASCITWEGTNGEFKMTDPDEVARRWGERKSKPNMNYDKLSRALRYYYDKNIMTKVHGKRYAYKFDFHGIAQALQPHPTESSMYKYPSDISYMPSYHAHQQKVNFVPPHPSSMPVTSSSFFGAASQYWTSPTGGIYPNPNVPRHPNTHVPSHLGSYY
How it was run: (§1)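 The binding signal reported is, for every hexamer, its read frequency for a factor over its read frequency for the tag-only sample. Reads came from pools of yeast-expressed, GST-fused human transcription factors on glutathione beads, barcoded with DNA and mixed with that sample, which were incubated with 200 nmole of a random double-stranded 16-mer DNA library in Tris/NaCl/DTT/glycerol buffer at room temperature for 30 min. After washing, the pools were crosslinked with 0.1% formaldehyde, proximity-ligated with BsaI/T4 ligase for 1 h at 37 °C, PCR-amplified and sequenced on an Illumina NextSeq500.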

ELK1 = biological target: T2, ELK1 (Homo sapiens, UniProt P19419 1-428)
T2 sequence: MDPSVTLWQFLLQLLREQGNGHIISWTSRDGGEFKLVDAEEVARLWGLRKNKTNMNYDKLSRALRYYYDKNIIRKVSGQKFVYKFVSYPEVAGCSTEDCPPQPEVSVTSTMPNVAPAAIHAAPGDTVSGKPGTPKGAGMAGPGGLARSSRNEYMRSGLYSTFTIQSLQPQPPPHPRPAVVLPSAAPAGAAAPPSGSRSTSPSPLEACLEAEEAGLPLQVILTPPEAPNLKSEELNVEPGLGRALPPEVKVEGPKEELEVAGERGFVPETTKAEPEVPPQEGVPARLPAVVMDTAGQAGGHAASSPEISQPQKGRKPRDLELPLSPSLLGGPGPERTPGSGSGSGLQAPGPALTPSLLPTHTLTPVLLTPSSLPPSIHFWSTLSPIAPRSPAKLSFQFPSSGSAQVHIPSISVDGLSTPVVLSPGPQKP
How it was run: as §1

GABPA = biological target: T3, GABPA (Homo sapiens, UniProt Q06546 1-454)
T3 sequence: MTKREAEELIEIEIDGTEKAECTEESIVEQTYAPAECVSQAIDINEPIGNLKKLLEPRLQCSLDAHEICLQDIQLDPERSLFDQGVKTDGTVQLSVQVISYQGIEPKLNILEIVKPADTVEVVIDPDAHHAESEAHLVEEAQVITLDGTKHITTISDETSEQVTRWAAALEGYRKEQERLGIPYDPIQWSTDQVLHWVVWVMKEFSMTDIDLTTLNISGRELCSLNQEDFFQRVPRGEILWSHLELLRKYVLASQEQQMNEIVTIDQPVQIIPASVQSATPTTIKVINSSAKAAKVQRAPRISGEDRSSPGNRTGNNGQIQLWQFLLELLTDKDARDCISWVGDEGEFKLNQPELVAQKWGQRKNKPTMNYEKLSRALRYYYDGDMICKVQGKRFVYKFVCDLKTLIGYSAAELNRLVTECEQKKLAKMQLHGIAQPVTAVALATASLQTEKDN
How it was run: as §1

ERG = biological target: T4, ERG (Homo sapiens, UniProt P11308 1-479)
T4 sequence: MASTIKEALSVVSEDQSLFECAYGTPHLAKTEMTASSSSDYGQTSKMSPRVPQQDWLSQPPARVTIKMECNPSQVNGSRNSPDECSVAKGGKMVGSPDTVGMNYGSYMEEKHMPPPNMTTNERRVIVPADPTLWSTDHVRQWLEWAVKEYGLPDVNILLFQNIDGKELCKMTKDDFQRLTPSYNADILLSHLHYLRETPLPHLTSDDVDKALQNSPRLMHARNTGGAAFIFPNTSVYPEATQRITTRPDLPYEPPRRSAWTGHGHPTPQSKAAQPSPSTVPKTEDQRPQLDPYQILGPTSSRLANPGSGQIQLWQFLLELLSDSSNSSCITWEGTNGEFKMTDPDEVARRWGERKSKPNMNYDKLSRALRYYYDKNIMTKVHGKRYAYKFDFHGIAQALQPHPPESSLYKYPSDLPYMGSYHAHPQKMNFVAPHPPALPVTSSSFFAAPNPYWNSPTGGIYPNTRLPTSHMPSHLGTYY
How it was run: as §1

ELF1 = ELF1 (Homo sapiens, UniProt P32519 1-619)
Sequence of ELF1 (P32519 whole entry): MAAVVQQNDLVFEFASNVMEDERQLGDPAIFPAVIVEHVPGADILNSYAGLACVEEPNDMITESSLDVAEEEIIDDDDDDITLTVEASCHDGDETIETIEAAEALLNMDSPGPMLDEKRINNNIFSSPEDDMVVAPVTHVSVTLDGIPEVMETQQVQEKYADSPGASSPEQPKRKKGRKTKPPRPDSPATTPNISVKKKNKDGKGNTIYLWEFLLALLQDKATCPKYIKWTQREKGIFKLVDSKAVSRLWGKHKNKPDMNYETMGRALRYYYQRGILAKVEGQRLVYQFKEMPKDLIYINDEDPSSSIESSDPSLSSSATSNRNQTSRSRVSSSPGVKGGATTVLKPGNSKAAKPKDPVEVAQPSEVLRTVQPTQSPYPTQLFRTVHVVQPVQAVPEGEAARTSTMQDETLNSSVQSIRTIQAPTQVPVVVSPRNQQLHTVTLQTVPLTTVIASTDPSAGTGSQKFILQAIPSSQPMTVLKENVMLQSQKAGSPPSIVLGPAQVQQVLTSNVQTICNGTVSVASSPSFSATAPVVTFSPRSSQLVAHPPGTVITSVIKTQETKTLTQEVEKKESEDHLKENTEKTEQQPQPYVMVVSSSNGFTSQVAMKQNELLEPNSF
How it was run: as §1

EHF = biological target: T5, EHF (Homo sapiens, UniProt Q9NZC4 1-300)
T5 sequence: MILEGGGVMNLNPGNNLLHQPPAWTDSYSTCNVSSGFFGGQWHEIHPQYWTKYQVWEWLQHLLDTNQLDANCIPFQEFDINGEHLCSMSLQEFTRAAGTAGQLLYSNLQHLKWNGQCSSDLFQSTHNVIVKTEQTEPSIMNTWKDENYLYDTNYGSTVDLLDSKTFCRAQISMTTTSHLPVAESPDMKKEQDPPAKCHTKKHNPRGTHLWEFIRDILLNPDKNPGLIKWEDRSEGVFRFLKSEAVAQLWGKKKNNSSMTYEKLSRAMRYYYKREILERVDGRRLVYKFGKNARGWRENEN
How it was run: as §1

SPI1 = SPI1 (Homo sapiens, UniProt P17947 1-270)
How it was run: as §1

SPIB = SPIB (Homo sapiens, UniProt Q01892 1-262)
Sequence of SPIB (Q01892 whole entry): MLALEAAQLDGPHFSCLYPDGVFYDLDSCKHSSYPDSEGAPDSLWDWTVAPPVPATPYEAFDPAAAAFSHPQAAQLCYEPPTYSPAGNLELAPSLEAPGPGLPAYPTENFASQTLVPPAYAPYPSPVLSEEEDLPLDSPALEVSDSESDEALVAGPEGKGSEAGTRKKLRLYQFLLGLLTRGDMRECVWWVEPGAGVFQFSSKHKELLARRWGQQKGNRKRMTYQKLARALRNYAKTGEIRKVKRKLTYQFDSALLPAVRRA
How it was run: as §1

ELK3 = biological target: T6, ELK3 (Homo sapiens, UniProt P41970 1-407)
T6 sequence: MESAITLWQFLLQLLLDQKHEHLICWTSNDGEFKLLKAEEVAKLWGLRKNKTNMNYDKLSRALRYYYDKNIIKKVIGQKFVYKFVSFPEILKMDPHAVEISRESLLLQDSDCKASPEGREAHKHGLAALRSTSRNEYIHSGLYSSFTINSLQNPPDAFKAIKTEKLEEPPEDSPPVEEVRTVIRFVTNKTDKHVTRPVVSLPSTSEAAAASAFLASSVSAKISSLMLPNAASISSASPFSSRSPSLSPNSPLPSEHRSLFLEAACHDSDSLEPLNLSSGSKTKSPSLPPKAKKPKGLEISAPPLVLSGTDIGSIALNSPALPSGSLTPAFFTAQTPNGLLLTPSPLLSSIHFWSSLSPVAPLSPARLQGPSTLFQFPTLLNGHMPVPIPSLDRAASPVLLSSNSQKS
How it was run: as §1

Sequence	binding signal (FLI1)	binding signal (ELK1)	binding signal (GABPA)	binding signal (ERG)	binding signal (ELF1)	binding signal (EHF)	binding signal (SPI1)	binding signal (SPIB)	binding signal (ELK3)
CTGATT	1.18 fold enrichment (6-mer frequency, TF over GST control)	1.21 fold enrichment (6-mer frequency, TF over GST control)	1.14 fold enrichment (6-mer frequency, TF over GST control)	1.2 fold enrichment (6-mer frequency, TF over GST control)	1.22 fold enrichment (6-mer frequency, TF over GST control)	1.22 fold enrichment (6-mer frequency, TF over GST control)	1.09 fold enrichment (6-mer frequency, TF over GST control)	1.21 fold enrichment (6-mer frequency, TF over GST control)	1.21 fold enrichment (6-mer frequency, TF over GST control)
CTTAAA	1.12 fold enrichment (6-mer frequency, TF over GST control)	1.14 fold enrichment (6-mer frequency, TF over GST control)	1.24 fold enrichment (6-mer frequency, TF over GST control)	1.16 fold enrichment (6-mer frequency, TF over GST control)	1.22 fold enrichment (6-mer frequency, TF over GST control)	1.2 fold enrichment (6-mer frequency, TF over GST control)	1.22 fold enrichment (6-mer frequency, TF over GST control)	1.23 fold enrichment (6-mer frequency, TF over GST control)	1.08 fold enrichment (6-mer frequency, TF over GST control)
TTAAAA	1.19 fold enrichment (6-mer frequency, TF over GST control)	1.15 fold enrichment (6-mer frequency, TF over GST control)	1.19 fold enrichment (6-mer frequency, TF over GST control)	1.15 fold enrichment (6-mer frequency, TF over GST control)	1.22 fold enrichment (6-mer frequency, TF over GST control)	1.16 fold enrichment (6-mer frequency, TF over GST control)	1.33 fold enrichment (6-mer frequency, TF over GST control)	1.23 fold enrichment (6-mer frequency, TF over GST control)	1.22 fold enrichment (6-mer frequency, TF over GST control)
GAACCT	1.09 fold enrichment (6-mer frequency, TF over GST control)	1.27 fold enrichment (6-mer frequency, TF over GST control)	1.06 fold enrichment (6-mer frequency, TF over GST control)	1.09 fold enrichment (6-mer frequency, TF over GST control)	1.13 fold enrichment (6-mer frequency, TF over GST control)	1.15 fold enrichment (6-mer frequency, TF over GST control)	1.11 fold enrichment (6-mer frequency, TF over GST control)	1.14 fold enrichment (6-mer frequency, TF over GST control)	1.18 fold enrichment (6-mer frequency, TF over GST control)
GATTTT	1.16 fold enrichment (6-mer frequency, TF over GST control)	1.15 fold enrichment (6-mer frequency, TF over GST control)	1.21 fold enrichment (6-mer frequency, TF over GST control)	1.12 fold enrichment (6-mer frequency, TF over GST control)	1.12 fold enrichment (6-mer frequency, TF over GST control)	1.18 fold enrichment (6-mer frequency, TF over GST control)	1.12 fold enrichment (6-mer frequency, TF over GST control)	1.12 fold enrichment (6-mer frequency, TF over GST control)	1.07 fold enrichment (6-mer frequency, TF over GST control)
TATAAA	1.17 fold enrichment (6-mer frequency, TF over GST control)	1.29 fold enrichment (6-mer frequency, TF over GST control)	1.21 fold enrichment (6-mer frequency, TF over GST control)	1.18 fold enrichment (6-mer frequency, TF over GST control)	1.21 fold enrichment (6-mer frequency, TF over GST control)	1.28 fold enrichment (6-mer frequency, TF over GST control)	1.26 fold enrichment (6-mer frequency, TF over GST control)	1.3 fold enrichment (6-mer frequency, TF over GST control)	1.26 fold enrichment (6-mer frequency, TF over GST control)
TATTCA	1.31 fold enrichment (6-mer frequency, TF over GST control)	1.26 fold enrichment (6-mer frequency, TF over GST control)	1.23 fold enrichment (6-mer frequency, TF over GST control)	1.29 fold enrichment (6-mer frequency, TF over GST control)	1.38 fold enrichment (6-mer frequency, TF over GST control)	1.32 fold enrichment (6-mer frequency, TF over GST control)	1.29 fold enrichment (6-mer frequency, TF over GST control)	1.27 fold enrichment (6-mer frequency, TF over GST control)	1.35 fold enrichment (6-mer frequency, TF over GST control)
ATGGTA	1.39 fold enrichment (6-mer frequency, TF over GST control)	1.44 fold enrichment (6-mer frequency, TF over GST control)	1.39 fold enrichment (6-mer frequency, TF over GST control)	1.33 fold enrichment (6-mer frequency, TF over GST control)	1.36 fold enrichment (6-mer frequency, TF over GST control)	1.43 fold enrichment (6-mer frequency, TF over GST control)	1.23 fold enrichment (6-mer frequency, TF over GST control)	1.42 fold enrichment (6-mer frequency, TF over GST control)	1.36 fold enrichment (6-mer frequency, TF over GST control)
